Source: the supplement of paper PMC10849652
The full data set covers some 7,900 targets. This sample favours those with a hit. About 0.6% of all pairs of compound and target were hits. Values without a mark were called inactive.

Compound: CCn1c(C(=O)N(C2CC2)C2CC2)cc2c3c(ncn3C)c(Nc3cc(C)n(C)n3)nc21
Test: log2 fold change, soluble protein after heating vs DMSO (PISA); higher = thermal stabilisation; K562 cells, 10 uM, 30 min; active = over 0.2 and 3.5 SD of the protein, either way, in both replicates (recomputed)
Summary of the method: (§1)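 For each measurement, 10 μM compound was applied for 30 min to K562 cells at 2×10^6 cells/mL. Aliquots were heated for 3 min across 48°C-58°C, pooled, and extracted in PBS with 0.5% NP-40 at 4°C; the supernatant after 21,000xg for 90 min was soluble protein. This was quantified by TMTpro 16plex LC-MS/MS with channel sums equalised, and thermal stability was reported relative to control samples from duplicates, on a log2 fold-change scale.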

Chain of UniProt P02749 (P02749 whole entry, looked up): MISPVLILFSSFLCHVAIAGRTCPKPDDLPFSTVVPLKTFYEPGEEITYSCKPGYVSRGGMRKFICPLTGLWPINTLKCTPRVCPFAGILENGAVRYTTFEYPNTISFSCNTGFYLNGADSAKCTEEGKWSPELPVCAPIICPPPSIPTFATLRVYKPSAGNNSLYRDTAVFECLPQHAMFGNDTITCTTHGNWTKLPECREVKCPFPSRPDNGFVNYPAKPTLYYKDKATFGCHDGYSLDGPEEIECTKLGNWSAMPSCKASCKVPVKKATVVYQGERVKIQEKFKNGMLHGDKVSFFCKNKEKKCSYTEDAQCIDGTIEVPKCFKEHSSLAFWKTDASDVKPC
Chain of UniProt Q02252 (Q02252 whole entry, looked up): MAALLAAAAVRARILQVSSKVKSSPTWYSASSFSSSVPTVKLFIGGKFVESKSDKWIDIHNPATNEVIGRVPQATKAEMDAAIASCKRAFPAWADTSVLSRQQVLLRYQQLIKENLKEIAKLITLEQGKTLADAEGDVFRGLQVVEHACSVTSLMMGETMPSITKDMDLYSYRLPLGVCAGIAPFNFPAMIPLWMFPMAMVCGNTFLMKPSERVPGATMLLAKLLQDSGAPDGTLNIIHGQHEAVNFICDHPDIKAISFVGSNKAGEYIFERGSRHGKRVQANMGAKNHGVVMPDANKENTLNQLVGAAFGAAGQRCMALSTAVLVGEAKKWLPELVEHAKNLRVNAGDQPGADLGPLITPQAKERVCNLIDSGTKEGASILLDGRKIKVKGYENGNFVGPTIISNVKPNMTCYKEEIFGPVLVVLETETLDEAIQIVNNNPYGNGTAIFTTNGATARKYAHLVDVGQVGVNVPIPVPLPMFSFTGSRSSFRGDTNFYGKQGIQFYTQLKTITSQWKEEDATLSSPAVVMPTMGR
Chain of UniProt Q15059 (Q15059 whole entry, looked up): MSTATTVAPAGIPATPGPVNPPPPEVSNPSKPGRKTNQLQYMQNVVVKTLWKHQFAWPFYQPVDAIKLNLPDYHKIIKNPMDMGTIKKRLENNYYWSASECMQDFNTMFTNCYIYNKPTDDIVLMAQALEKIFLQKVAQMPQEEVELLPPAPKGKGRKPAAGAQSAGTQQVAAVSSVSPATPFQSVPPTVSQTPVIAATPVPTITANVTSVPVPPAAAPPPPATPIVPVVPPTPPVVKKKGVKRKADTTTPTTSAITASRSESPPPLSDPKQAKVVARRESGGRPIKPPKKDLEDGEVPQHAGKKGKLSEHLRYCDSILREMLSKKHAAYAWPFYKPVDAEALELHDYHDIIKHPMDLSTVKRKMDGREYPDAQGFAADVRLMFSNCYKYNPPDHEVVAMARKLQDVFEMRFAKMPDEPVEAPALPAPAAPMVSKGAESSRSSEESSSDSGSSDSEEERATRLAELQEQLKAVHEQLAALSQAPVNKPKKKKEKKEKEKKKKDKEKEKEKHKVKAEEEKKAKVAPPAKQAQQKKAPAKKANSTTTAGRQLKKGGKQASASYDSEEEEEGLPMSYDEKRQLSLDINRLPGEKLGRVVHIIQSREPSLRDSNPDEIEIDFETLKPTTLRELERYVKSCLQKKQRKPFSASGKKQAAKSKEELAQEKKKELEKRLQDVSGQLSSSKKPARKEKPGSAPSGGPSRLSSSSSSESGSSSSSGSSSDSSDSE
Chain of UniProt Q13685 (Q13685 whole entry, looked up): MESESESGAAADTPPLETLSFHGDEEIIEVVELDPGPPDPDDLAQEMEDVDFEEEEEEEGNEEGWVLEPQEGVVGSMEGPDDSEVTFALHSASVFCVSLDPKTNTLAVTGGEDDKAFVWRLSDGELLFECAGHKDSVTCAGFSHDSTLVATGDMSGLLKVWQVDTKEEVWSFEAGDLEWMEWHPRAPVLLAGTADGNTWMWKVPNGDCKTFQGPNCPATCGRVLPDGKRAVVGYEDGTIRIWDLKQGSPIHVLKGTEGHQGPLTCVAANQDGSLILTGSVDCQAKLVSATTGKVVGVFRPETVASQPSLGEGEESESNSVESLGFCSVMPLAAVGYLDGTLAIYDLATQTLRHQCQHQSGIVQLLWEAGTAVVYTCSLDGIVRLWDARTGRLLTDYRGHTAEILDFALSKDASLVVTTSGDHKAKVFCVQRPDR
Chain of UniProt P49189 (P49189 whole entry, looked up): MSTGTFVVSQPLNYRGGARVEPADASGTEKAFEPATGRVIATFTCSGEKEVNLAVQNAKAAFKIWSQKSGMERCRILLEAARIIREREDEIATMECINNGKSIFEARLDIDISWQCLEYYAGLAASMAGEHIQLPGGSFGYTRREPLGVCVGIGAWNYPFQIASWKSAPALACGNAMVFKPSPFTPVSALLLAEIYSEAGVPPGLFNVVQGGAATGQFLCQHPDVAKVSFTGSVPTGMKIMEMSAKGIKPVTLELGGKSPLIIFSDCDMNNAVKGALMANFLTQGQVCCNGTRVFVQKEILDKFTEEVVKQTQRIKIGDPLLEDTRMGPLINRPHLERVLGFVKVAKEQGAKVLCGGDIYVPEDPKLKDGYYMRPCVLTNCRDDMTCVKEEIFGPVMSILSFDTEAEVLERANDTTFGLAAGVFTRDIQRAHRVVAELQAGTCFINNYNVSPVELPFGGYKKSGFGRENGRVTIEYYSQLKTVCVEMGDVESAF
Chain of UniProt Q9NXW9 (Q9NXW9 whole entry, looked up): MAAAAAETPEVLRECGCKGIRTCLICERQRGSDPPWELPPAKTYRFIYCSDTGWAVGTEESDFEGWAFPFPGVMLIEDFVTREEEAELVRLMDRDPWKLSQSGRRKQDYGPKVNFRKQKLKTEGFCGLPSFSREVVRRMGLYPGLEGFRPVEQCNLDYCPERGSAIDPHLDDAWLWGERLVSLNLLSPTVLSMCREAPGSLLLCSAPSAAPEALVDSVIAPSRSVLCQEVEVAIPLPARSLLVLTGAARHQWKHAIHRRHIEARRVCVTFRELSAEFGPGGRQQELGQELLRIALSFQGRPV
Chain of UniProt P55008 (P55008 whole entry, looked up): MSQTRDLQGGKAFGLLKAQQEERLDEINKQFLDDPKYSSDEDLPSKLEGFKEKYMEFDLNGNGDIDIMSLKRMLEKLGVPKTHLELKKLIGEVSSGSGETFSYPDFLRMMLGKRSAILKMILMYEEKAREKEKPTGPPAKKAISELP
Chain of UniProt O14727 (O14727 whole entry, looked up): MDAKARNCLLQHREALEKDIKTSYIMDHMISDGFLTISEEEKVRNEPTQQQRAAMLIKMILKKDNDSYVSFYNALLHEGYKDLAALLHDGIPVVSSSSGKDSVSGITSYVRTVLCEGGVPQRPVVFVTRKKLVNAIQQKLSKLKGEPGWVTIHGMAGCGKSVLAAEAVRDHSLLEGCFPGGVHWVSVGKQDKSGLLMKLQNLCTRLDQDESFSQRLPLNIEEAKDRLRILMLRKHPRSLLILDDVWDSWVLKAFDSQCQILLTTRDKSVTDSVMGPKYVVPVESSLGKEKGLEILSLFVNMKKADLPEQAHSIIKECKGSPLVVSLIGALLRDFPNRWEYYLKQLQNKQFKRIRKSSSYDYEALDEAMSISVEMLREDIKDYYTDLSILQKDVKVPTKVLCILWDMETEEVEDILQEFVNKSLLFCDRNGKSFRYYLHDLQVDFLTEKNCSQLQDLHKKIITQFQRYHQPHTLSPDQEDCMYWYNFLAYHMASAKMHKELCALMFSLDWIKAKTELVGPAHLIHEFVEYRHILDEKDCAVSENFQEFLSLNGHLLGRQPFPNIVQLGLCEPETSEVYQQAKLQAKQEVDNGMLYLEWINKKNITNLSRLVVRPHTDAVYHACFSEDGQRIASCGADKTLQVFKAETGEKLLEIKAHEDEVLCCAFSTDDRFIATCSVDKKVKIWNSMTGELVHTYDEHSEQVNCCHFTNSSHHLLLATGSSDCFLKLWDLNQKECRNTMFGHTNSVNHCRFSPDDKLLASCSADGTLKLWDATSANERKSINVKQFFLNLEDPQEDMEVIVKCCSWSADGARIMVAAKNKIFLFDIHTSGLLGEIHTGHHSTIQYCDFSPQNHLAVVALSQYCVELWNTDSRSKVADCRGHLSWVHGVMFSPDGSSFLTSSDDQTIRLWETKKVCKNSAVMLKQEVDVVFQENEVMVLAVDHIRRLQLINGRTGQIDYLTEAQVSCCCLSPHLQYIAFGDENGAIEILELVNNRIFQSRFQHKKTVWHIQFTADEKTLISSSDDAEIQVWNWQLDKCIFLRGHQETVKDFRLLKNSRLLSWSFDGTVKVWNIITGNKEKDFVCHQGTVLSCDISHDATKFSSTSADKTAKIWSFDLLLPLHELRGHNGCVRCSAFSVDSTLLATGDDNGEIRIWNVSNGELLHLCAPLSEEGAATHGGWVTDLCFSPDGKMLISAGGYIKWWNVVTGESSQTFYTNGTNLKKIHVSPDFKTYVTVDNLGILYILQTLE
Chain of UniProt P17707 (P17707 whole entry, looked up): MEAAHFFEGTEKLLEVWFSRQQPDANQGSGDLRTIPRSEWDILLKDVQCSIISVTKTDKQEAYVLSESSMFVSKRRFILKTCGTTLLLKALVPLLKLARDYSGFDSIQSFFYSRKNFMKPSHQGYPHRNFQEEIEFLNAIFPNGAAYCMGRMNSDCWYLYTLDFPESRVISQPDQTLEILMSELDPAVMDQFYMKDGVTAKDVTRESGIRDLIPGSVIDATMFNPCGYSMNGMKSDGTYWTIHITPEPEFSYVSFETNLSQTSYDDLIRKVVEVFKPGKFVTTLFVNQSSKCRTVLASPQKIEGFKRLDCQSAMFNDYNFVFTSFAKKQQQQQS
Chain of UniProt Q9BUT1 (Q9BUT1 whole entry, looked up): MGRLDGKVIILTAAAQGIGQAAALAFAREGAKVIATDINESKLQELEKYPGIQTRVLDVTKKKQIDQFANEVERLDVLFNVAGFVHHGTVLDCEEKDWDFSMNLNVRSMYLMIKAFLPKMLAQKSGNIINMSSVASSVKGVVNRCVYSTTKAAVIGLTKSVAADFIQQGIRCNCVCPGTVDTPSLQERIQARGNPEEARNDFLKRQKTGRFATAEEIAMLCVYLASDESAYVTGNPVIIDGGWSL

Row | Target | log2 fold change
1 | AIF1 (UniProt P55008) | 0.078
2 | ALKBH4 (UniProt Q9NXW9) | -0.02
3 | BRD3 (UniProt Q15059) | -0.065
4 | ARHGAP4 isoform 2 (UniProt P98171) | -0.048
5 | ALDH9A1 (UniProt P49189) | 0.095
6 | ALDH6A1 (UniProt Q02252) | 0.028
7 | APOH (UniProt P02749) | -0.171
8 | AGAP3 isoform 4 (UniProt Q96P47) | 0.019
9 | ANK2 (UniProt Q01484) | -0.1
10 | AAMP (UniProt Q13685) | 0.023

Compound: CCn1cc(-c2ccnc3[nH]c(-c4cccc(CN(C)C)c4)cc23)c(-c2ccc(NC(=O)N(C)C)cc2)n1
Test: as above
Summary of the method: as §1

Row | Target | log2 fold change
11 | ABHD17A isoform 2 (UniProt Q96GS6) | -0.17
12 | AASDH (UniProt Q4L235) | 0.149
13 | ARFGAP2 (UniProt Q8N6H7) | 0.023
14 | ACTBL2 (UniProt Q562R1) | 0.162
15 | AMD1 (UniProt P17707) | -0.033
16 | BRD4 (UniProt O60885) | 0.597 (active)
17 | ADPRH (UniProt P54922) | 0.097
18 | BDH2 (UniProt Q9BUT1) | 0.005
19 | ANXA5 (UniProt P08758) | -0.041
20 | BTBD6 (UniProt Q96KE9) | -0.356
21 | BYSL (UniProt Q13895) | 0.053
22 | ALDH2 isoform 2 (UniProt P05091) | -0.014
23 | ARRDC1 (UniProt Q8N5I2) | 0
24 | BRIP1 (UniProt Q9BX63) | -0.122
25 | ADAM15 (UniProt Q13444) | -0.001
26 | ABCA3 (UniProt Q99758) | 0.168
27 | BRD8 isoform 2 (UniProt Q9H0E9) | 0.219
28 | ASS1 (UniProt P00966) | 0.04
29 | AIFM2 (UniProt Q9BRQ8) | -0.017
30 | ASB6 (UniProt Q9NWX5) | -0.076
31 | APAF1 (UniProt O14727) | -0.009
32 | ABITRAM (UniProt Q9NX38) | 0.137
33 | ALKBH4 (UniProt Q9NXW9) | -0.023
34 | BRD3 (UniProt Q15059) | 0.681 (active)
35 | ADD3 isoform 2 (UniProt Q9UEY8) | 0.066
36 | ALDH9A1 (UniProt P49189) | -0.005
37 | ALDH6A1 (UniProt Q02252) | -0.06
38 | APOH (UniProt P02749) | 0.078
39 | ANK2 (UniProt Q01484) | 0.122
40 | AAMP (UniProt Q13685) | -0.016

Compound: CN(C)CC(=O)Nc1ccc2[nH]c(=O)c3ccccc3c2c1
Test: as above
Summary of the method: as §1

Row | Target | log2 fold change
41 | ABHD17A isoform 2 (UniProt Q96GS6) | -0.067
42 | AASDH (UniProt Q4L235) | 0.189
43 | ARFGAP2 (UniProt Q8N6H7) | 0.017
44 | ACTBL2 (UniProt Q562R1) | -0.3
45 | AMD1 (UniProt P17707) | -0.101
46 | BRD4 (UniProt O60885) | 0.169
47 | ADPRH (UniProt P54922) | 0.1
48 | BDH2 (UniProt Q9BUT1) | 0.367
49 | ANXA5 (UniProt P08758) | 0.012
50 | BTBD6 (UniProt Q96KE9) | 0.066
51 | BYSL (UniProt Q13895) | 0.079
52 | ALDH2 isoform 2 (UniProt P05091) | -0.015
53 | ARRDC1 (UniProt Q8N5I2) | 0.023
54 | BRIP1 (UniProt Q9BX63) | -0.068
55 | ADAM15 (UniProt Q13444) | 0.066
56 | ABCA3 (UniProt Q99758) | 0.108
57 | AFG1L (UniProt Q8WV93) | 0.063
58 | BRD8 isoform 2 (UniProt Q9H0E9) | 0.432 (active)

Row | Target | log2 fold change
59 | ASS1 (UniProt P00966) | -0.072
60 | APOBEC3G (UniProt Q9HC16) | -0.148
61 | ATF7 isoform 6 (UniProt P17544) | 0.03
62 | AIFM2 (UniProt Q9BRQ8) | 0.003
63 | ASB6 (UniProt Q9NWX5) | 0.041
64 | APAF1 (UniProt O14727) | 0.037
65 | ABITRAM (UniProt Q9NX38) | 0.051
66 | AIF1 (UniProt P55008) | 0.01
67 | ALKBH4 (UniProt Q9NXW9) | 0.056
68 | BRD3 (UniProt Q15059) | 0.073
69 | ADD3 isoform 2 (UniProt Q9UEY8) | 0.036
70 | ARHGAP4 isoform 2 (UniProt P98171) | 0.036
71 | ALDH9A1 (UniProt P49189) | 0
72 | ALDH6A1 (UniProt Q02252) | -0.033
73 | APOH (UniProt P02749) | -0.141
74 | ANK2 (UniProt Q01484) | -0.018
75 | AAMP (UniProt Q13685) | 0.011
